This is a sample that favours compounds with a hit; in the whole collection about 8% have one here.
MARV entry inh = blocks Marburg virus binding or cell entry; Marburg virus pseudotype entry/binding inhibition, cell-based; Potency, µM (highest dose often 49.2 µM), actives largely listed as inhibitors; 18,000 tested, 6.5% active; AID 720532
Lassa entry = blocks Lassa virus binding or cell entry. Lassa virus pseudotyped entry inhibition, cell-based qHTS. Potency, µM (titrated, usually from 49.2 µM), most hits filed as inhibitors. 18,000 tested, 4.1% active. AID 720533
Large screens that a line does not name were inactive; ! = repeats disagree. Calls follow the shape of the full dose curve; tested in HEK293 cells.

CCn1c(-c2ccccc2F)nc2cc(NC(C)=O)cc(C(=O)NCC3CCOCC3)c21	none
O=C(O)c1ccccc1O	none
Cc1cc2c(C(C)C)c(O)c(O)c(C=O)c2c(O)c1-c1c(C)cc2c(C(C)C)c(O)c(O)c(C=O)c2c1O	MARV entry inh 20µM, Lassa entry 11.2µM
Nc1ncn([C@H]2O[C@@H](CO)[C@@H](O)[C@@H]2O)c(=O)n1	MARV entry inh 3.2µM, Lassa entry 2µM
FC(F)(F)c1cccc(Nc2nccc(-c3cnn4nc(-c5ccccc5)ccc34)n2)c1	MARV entry inh 19.9µM (no result: Lassa entry)
O=C(C1CCCCC1)N1C[C@@H](O)[C@@H](n2cc(C3CC3)nn2)C[C@@H]1c1ccccc1	Lassa entry inconclusive
O=C(OC1CNC(C#Cc2cc3ncnc(Nc4ccc5c(cnn5Cc5ccccc5)c4)c3s2)C1)N1CCOCC1 (stereo not given)	MARV entry inh inconclusive, Lassa entry 0.4µM
COC(=O)C1=C(C)N(Cc2ccco2)C(=O)NC1c1ccco1 (stereo not given)	none
COC(=O)C(C(=O)OC)[C@@H]1O[C@@]23COCC[C@]2(C)[C@@H]3c2ccccc21	none
FC(F)(F)c1ccc(-c2nc(-c3ccccc3)oc2NCc2ccccc2)cc1	Lassa entry inconclusive
COC(=O)C1=C[C@@]2(c3ccc(F)cc3[C@@H](OC)[C@@H]2C)[C@@H]2C=C[C@H]1C2	none
O=c1c2ccccc2oc2cc(O)c(C3COCC(CO)C(O)C(O)C3O)c(O)c12 (stereo not given)	MARV entry inh 14µM
COC(=O)CC=C[C@@H](C)[C@H](OC)c1cc(OC)ccc1Br	none
CCCCCCCc1cc2ccccc2c2c(C(=O)OC)c(C)c(C(=O)OC)n12	none
O=S1(=O)CC(N2CCN(CCO)CC2)CN1CCc1ccccc1 (stereo not given)	none
C[C@]12CC[C@H](O)C[C@H]1CC[C@@H]1[C@@H]2CC[C@]2(C)[C@@H](c3ccc(=O)oc3)C[C@H]3O[C@]132	MARV entry inh 2.5µM, Lassa entry 2.8µM
Cc1ccc(CN2C[C@H](Sc3ccccn3)C[C@H]2C(=O)Nc2ccc3sc(C)nc3c2)cc1	MARV entry inh inconclusive
COc1ccc2c(c1)N(C[C@H](C)CN(C)C)c1ccccc1S2	MARV entry inh inconclusive
CC(C)c1ccc(Cn2ccc3c4c(N)nc(NC5CC5)nc4ccc32)cc1	MARV entry inh 4µM, Lassa entry 13µM
CC1(C)CC[C@]2(C(=O)O)CC[C@]3(C)C(=CCC4[C@@]5(C)CC[C@H](O)C(C)(C)C5[C@H](O)C[C@]43C)C2C1 (stereo not given in full)	Lassa entry 32µM
CCOC(=O)CN1C(=O)NC(c2ccc(Br)cc2)C(C(=O)OC)=C1C (stereo not given)	none
CCCCCCCCNS(=O)(=O)CCNCc1ccccc1	none
O=C(OC1CNC(C#Cc2cc3ncnc(Nc4ccc(OCc5cccc(F)c5)c(Cl)c4)c3s2)C1)N1CCOCC1 (stereo not given)	MARV entry inh 13µM, Lassa entry inconclusive
COc1cc(C=O)ccc1O	none
C=CCOC(=O)N[C@H](C(C(=O)OC)=C(C)NCc1ccccc1)c1cccc(OC)c1	none
CC(CCN1CCCc2nc(C)c(C)cc21)=NO[C@@H](C)c1cc(-c2c(C)cc(C)cc2C)no1	none
COc1cc(C=NNc2ncnc3c2cnn3-c2ccccc2)ccc1O	MARV entry inh 14µM, Lassa entry inconclusive
CC1=C(C(=O)Nc2ccc3[nH]ncc3c2)C(c2ccc(Cl)c(Cl)c2)CC(=O)N1 (stereo not given)	none
COCCN(C)C(=O)c1cnn(-c2ncc3c(n2)-c2ccccc2CC3)c1C	none
CO[C@@H]1c2cc(F)ccc2C(=CCCOC(=O)CC=Cc2ccccc2)[C@H]1C	none
C=C1C(=C/C=C2\CCC[C@]3(C)[C@@H]([C@H](C)/C=C/[C@@H](O)C4CC4)CC[C@@H]23)C[C@@H](O)C[C@@H]1O	Lassa entry 14.1µM
CC(C)[C@@]1(NC(=O)[C@H]2CC3c4cccc5[nH]cc(c45)C[C@H]3N(C)C2)O[C@@]2(O)C3CCCN3C(=O)[C@@H](Cc3ccccc3)N2C1=O (stereo not given in full)	MARV entry inh 8.91µM
N=c1ccn2c(n1)OCC1C2O[C@@H](O)[C@H]1O (stereo not given in full)	MARV entry inh 14µM, Lassa entry inconclusive
Nc1nc(N)c2nc(CNc3ccc(C(=O)N[C@@H](CCC(=O)O)C(=O)O)cc3)cnc2n1	none
CCCCCCCCCCCC[n+]1ccc2ccccc2c1	MARV entry inh 11µM, Lassa entry 8.9µM
COc1cccc([C@@H]2Oc3ccc(OC)cc3C(=O)[C@H]2OC(=O)NCCOc2ccccc2)c1	none
COc1cccc([C@@H]2Oc3ccc(Br)cc3[C@H](O)[C@@H]2O)c1	MARV entry inh inconclusive
Cc1ccc(NC(=O)CC2CC2)cc1-c1ccc(C(=O)NCC2CC2)cc1	none (no result: Lassa entry)
CN1C[C@H](C(=O)N[C@]2(C)O[C@@]3(O)C4CCCN4C(=O)[C@H](Cc4ccccc4)N3C2=O)C[C@@H]2c3cccc4[nH]cc(c34)C[C@H]21 (stereo not given in full)	MARV entry inh 12.6µM, Lassa entry inconclusive
COc1cccc(-c2cc(=O)c3cc(NC(=O)c4ccccc4)ccc3[nH]2)c1	MARV entry inh 7.08µM, Lassa entry inconclusive
CSC[C@H]1CN(c2ccccc2)C(=O)[C@H]1CC(=O)Nc1ccc(Br)cc1	none
CC[C@H]1OC(=O)[C@H](C)[C@@H](O[C@H]2C[C@@](C)(OC)[C@@H](O)[C@H](C)O2)[C@H](C)[C@@H](O[C@@H]2O[C@H](C)C[C@H](N(C)C)[C@H]2O)[C@](C)(O)C[C@@H](C)[C@@H]2N[C@@H](COCCOC)O[C@@H]([C@H]2C)[C@]1(C)O	MARV entry inh 7.1µM
O=S(=O)(CCOCc1ccc(-c2ccc3ncnc(Nc4ccc(OCc5cccc(F)c5)c(Cl)c4)c3c2)o1)c1ccccc1	none
CN(C(=O)Cc1ccc(Cl)c(Cl)c1)[C@H](CN1CCCC1)c1ccccc1	MARV entry inh 7.08µM, Lassa entry 20µM
COC(=O)N[C@@H](c1ccccc1)[C@]1(C(C)=O)CCCC1=O	none
CCC1(C2CCN(Cc3cc4ccccc4o3)CC2)NC(=O)N(CC2COc3ccccc3O2)C1=O (stereo not given)	MARV entry inh 32µM
COC(=O)N[C@H](CC(C)=O)c1cccs1	none
CCC[C@H]1CN(Cc2cccnc2)C(=O)[C@H]1CC(=O)Nc1ccc(Br)cc1	none
CCc1cc2c(nc1CC)CCN(CCC(C)=NO[C@@H](C)c1cn([C@H](CO)Cc3ccccc3)nn1)C2	none
COC(=O)[C@H]1CC=C[C@H]2CCN(Cc3ccc(Cl)c(Cl)c3)C(=O)[C@@H]12	none
COc1cc2ncnc(Nc3ccc4c(cnn4Cc4ccccc4)c3)c2cc1OC	MARV entry inh inconclusive
CCN(CC)CCOC(=O)C1(c2ccccc2)CCCC1	none
CSc1ccc2c(c1)[C@H](N1CCN(C)CC1)Cc1ccccc1S2	MARV entry inh 11µM, Lassa entry 28µM!
